According to the supplement of paper PMC11417369:
± gives the standard deviation of the averaged measurements. Whole data set: some 25,000 sequences, median “ln(normalized median fluorescence intensity)” near 10, cut for the highest 2% near 12. Shown is part of a subset that was picked to be rich in the highest values.

System: PfAP2-G AP2 domain (GST-tagged)
Assay: gcPBM binding intensity (ln(normalized median fluorescence intensity)); higher = stronger DNA binding
Summary of the method: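 After 1 h on an Agilent 4 × 180k array of primer-extended double-stranded 36-bp intergenic genomic probes and negative controls, bound GST-tagged P. falciparum DNA-binding domains were detected with Alexa488 anti-GST antibody and scanned at 488 nm. The domains had been expressed in E. coli, and binding took place in 1× PBS with 1% milk, 0.2 mg/ml BSA, 0.5% salmon testes DNA and 0.03% Triton X-100. Binding intensity is the highest Masliner-normalised natural-log median intensity across replicate spots of either probe orientation.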

Sequence	gcPBM binding intensity (ln)
ATATATATATTAACAATACACACGTGTATACCTTAT [CACACA_site2217]	10.38 ± 0.078
TATATTTAACATACTTTTTTTTTTTTTTTTTTTTTT [CACACA_negctrl_site938]	10.9 ± 0.45
TCACATATATATTAATGTACATATATTTTTTATGTA [XGTACX_site5125]	11.2 ± 0.54
ATATATTATCAACTTACACACAGAAAAATATAATAA [CACACA_site293]	9.975 ± 0.092
TGTAAATATAAATGTAATAAATATGTAAAAATAAAT [XGTACX_negctrl_site171]	9.79 ± 0.13
ATTTTATATATGTGTTGTACGGTGAACATTTTGATA [XGTACX_site6538]	10.8 ± 0.58
CTATCATATTTATGCACACAAAAATAATTAATTCGT [CACACA_site2614]	10.2 ± 0.23
TATTTTTCCATTGGGGGTACATGTGTTATATTTATT [XGTACX_site5914]	11.7 ± 0.88
TAATAAATAAAATAGAGTACAGGGATTTCATTAAAT [XGTACX_site8979]	11.4 ± 0.82
GCCATAAAGATATATACACACATAAAAAAAAGTTAT [CACACA_site6674]	10.1 ± 0.16
GTATATCACACATTTGCATGTTGTCAATAGTTTATC [TGCATGCA_site134]	10.23 ± 0.014
AAAAATATATAAACACGTACACACACATATATGTAT [XGTACX_site7436]	11.6 ± 0.88
TATATTTTATATTAGTGTACAAATTTCATTTTTCAT [XGTACX_site2204]	11 ± 0.5
ATATATGAAAATATATGTACACAACATATAAAATAG [XGTACX_site5132]	11.4 ± 0.83
TTTATTAATTTATAGTGTACATATTAATAATATATT [XGTACX_site7949]	11.3 ± 0.68
AAAGAATAATTAAATACACACATATTACAGTAAAAA [CACACA_site2450]	10.03 ± 0.092
TATACATATAAATTGTGTACACATATATATATATTT [XGTACX_site7875]	11.6 ± 0.92
TACACATGTTTAAAATGTACGTTTTATAACACACAC [XGTACX_site8229]	11.3 ± 0.82
ACGTAATAAAATAGTTGTACAACTTTTTATAATATA [XGTACX_site4393]	11.8 ± 1.1
TATAATATATTTTAATGTACGTACATCCCGATTAAT [XGTACX_site7651]	11.7 ± 0.86
TCTTTTGCCCAAAAAGGTACACACCACAATTTAAAT [XGTACX_site1482]	11.4 ± 0.88
ATTTTTATTTTTTTTGTGCACATTTTCATTTTCTAT [GTGCAC_site9580]	10.54 ± 0.085
TACACACATTACAGATGTACATAAAATTAAAAAAAT [XGTACX_site1804]	11.3 ± 0.71
AATAAATAAAGAAGTACACACATATATATATATATA [CACACA_site4314]	11.7 ± 1.1
ATTTCTAAATGTTGGTGTACGTTTTTTTATAACCTT [XGTACX_site1752]	11.6 ± 1.1

Sequence	gcPBM binding intensity (ln)
TTAAAAAAAAAAAAAAGTACATAAGTATATATAATA [XGTACX_site4295]	11.7 ± 1
ATTTAAAAAATATATTGTACATATTTTATTATGTTT [XGTACX_site2984]	11 ± 0.63
ATATATATATATATGTGTACACAACAAAATAAAAAA [XGTACX_site7378]	11.7 ± 0.79
GTATATGAATGTTCATGTACATAATAAAATATATAA [XGTACX_site250]	11 ± 0.56
TACATATTTTTTATGTGTACATATTTTTTATGTGTA [XGTACX_site443]	11.4 ± 0.76
ATATATTTAATTTATGGTACACATAATTTTTTTAGA [XGTACX_site848]	11.2 ± 0.79
TAAACATATAAAAAGGGTACACATTAAACATAGTAT [XGTACX_site7096]	11.3 ± 0.79
TACATATTTTTTATATGTACATATTTTTTATGTGTA [XGTACX_site442]	11.4 ± 0.77
ATATATATATATATATGTACATAATGCATATAATAT [XGTACX_site6142]	11.1 ± 0.52
TATATTTATAGGTACACACACACATATAAATAAATA [CACACA_site6345]	11.3 ± 0.98
TAAATTATAATATGCACACAAAATGTTATATTAAAA [CACACA_site376]	9.97 ± 0.26
ATGACGTAGTGGTGTACACACATGGTACCTTTATTC [CACACA_site1547]	11.6 ± 0.84
TGATTATCCTATATATATTTCATAATGGAAAAAAAT [TGCATGCA_negctrl_site444]	9.89 ± 0.35
ATATATATATACATATGTACATATATATTTATACAT [XGTACX_site2463]	11 ± 0.58
TTAGTTATTATAATTTGTACACAAATGGTAAAGTAT [XGTACX_site2343]	11.2 ± 0.71
TAACTACTAGAAAAAACACACAAAAAGTAAATATAT [CACACA_site2740]	10.045 ± 0.007
ATATATATATATAATGCACACATTATGAATTATGTA [CACACA_site3384]	9.9 ± 0.42
TAAACAGATATATTTTGTACATATTGTATATTTTGT [XGTACX_site713]	10.6 ± 0.28
AAAATAATAAAAAACTGTACGAATTAAAAATTAACA [XGTACX_site8454]	11.1 ± 0.8
TGTTAATAAAGGTGTACACAAAATAAAAAAAATTAT [CACACA_site4288]	11.7 ± 0.92
AACGATATAGGTACTACACACATTATGTCATCCTAT [CACACA_site7205]	11.2 ± 0.77
ACAAAATGTAGAAAATGTACAAAATTAACAAAAGAA [XGTACX_site5019]	10.7 ± 0.3
TACATAATAATAAGGCGTACATAAAAATTAAAAATT [XGTACX_site8769]	11.4 ± 1
CATTATTCATTTTGGATGCACTGACAGAAAAATGGT	10.4 ± 0.18
ATATAATAGAAGTGTACACACATATTTATGGGTGTA [CACACA_site5686]	11.5 ± 0.91

Sequence	gcPBM binding intensity (ln)
TACGAATTAAAAAAGAGTACAAATAAAATATCTACA [XGTACX_site7412]	11.3 ± 0.84
TAGTAACTTGTATTCACACAAATTATATTATATTAC [CACACA_site5041]	9.965 ± 0.021
TAAAAATGGGTATGTACACACTTTATTTTTAATACA [CACACA_site5404]	11.5 ± 0.92
ATAACATAAGGAAATACACACATATATAAGTATATA [CACACA_site778]	10.02 ± 0.021
AATAAATAAATAAATAAAACAAAGGGATTACATACA [TGCATGCA_negctrl_site513]	9.84 ± 0.11
AAAGTAAAAACACATACATGCATATACACATATAAC [TGCATGCA_site341]	9.9 ± 0.12
AAAAAAAAATTAAACATACACACGTTACTATTTTTA [CACACA_site1687]	9.64 ± 0.26
TATTTTTTTTTTTTTTTTTTTACCTTTCCACTCAAA [CACACA_negctrl_site1454]	9.84 ± 0.34
AAATAAAATAAAAGCACACAAAATGTAAATAATTAT [CACACA_site2775]	10.01 ± 0.035
AATACAATATAAAGGTGTACATATATATATATATAT [XGTACX_site68]	11.4 ± 0.9
TACATAAACATTTATACACACATTATATATACATAT [CACACA_site8028]	10.12 ± 0.064
TGAAAAGAAAACACATGTACAAATATATAAATATAA [XGTACX_site6098]	10.8 ± 0.35
TCATGTAGTAAAAACTGTACAAATTATTTATCATGT [XGTACX_site1727]	11 ± 0.64
TATTGTATTTAATAAACACACAATATTAAAAATATA [CACACA_site4725]	9.91 ± 0.16
GATAAAATATGTTGCCGTACATATTCATATACTTAA [XGTACX_site4776]	11 ± 0.62
AGGCGTGAAATATACGTACACACATTATTTATATTT [CACACA_site2558]	11.6 ± 1
AAAGACAAAAGGAATTGTACATAATATATAAAATAT [XGTACX_site2923]	10.8 ± 0.54
AAAAAAAAATTAATATATAAAAGGATATATATATAT [GTGCAC_negctrl_site449]	9.77 ± 0.46
TAATTGTACGCCAATACACACAGAATTATAATGTAG [CACACA_site6201]	11.5 ± 1
AAGAAATATATATATATATATATATATATATATGTA [TGCATGCA_negctrl_site442]	9.67 ± 0.16
TATTTAAATTAATATTGTACATATATTTATAATATA [XGTACX_site6109]	11.1 ± 0.71
CGTTAAAGGGAATGTATACACACGTTTCTCTATGTT [CACACA_site1198]	10.2 ± 0.16
GGGGGGAGGGTGAATACACACGTAATAATCATAAAC [CACACA_site8502]	11.6 ± 0.79
AAAAATTCATTTTTATGTACGTACAAATTCTTCGTT [XGTACX_site2471]	11.8 ± 0.87
TATATATTTTGTGTCTGTACACATATTATTAATTCC [XGTACX_site7507]	11.4 ± 1

Sequence	gcPBM binding intensity (ln)
AATAAATTATTATGTACACACATAATAGTATATATA [CACACA_site1820]	11.4 ± 0.85
TTATTTATTTAGTAGTGTACTTTTTATATTTATAAT [XGTACX_site5978]	11.6 ± 0.99
TATTTATAATAGTGTACACAATTATAAACTGAATAT [CACACA_site6041]	11.7 ± 0.89
TATTTATAAATTTACACACACACATGTGAACATAAA [CACACA_site1909]	10.2 ± 0.14
GCTTTTAAAATAATTGGTACACATGTATAAATTCAA [XGTACX_site2327]	11.1 ± 0.69
TAAAAATGATCAAAGGGTACAGTATTAATTAAAAAA [XGTACX_site1079]	11.3 ± 0.93
TAGTTTTCTTAAAGATGTACTTATTAAAAATAAACT [XGTACX_site1001]	11.3 ± 1.1
ATAGAACAGAAAAGGCGTACAATAATATGTAAACAA [XGTACX_site2828]	11.8 ± 1.1
GTAAATACACATATGTGTACATATATATATATATAT [XGTACX_site3696]	11.5 ± 0.86
AATAATTCTTAAAGGTGTACAATATGTATATAAGAA [XGTACX_site595]	11.7 ± 0.6
ATCTGACAAAAGTGTACACATATATATATATATATA [CACACA_site4814]	11.7 ± 1.2
TTGTTAATATGATAAAAGAGGAATATTCTCTTCCTA [GTGCAC_negctrl_site659]	9.48 ± 0.14
TTTGTTCATATGAAATGTACAAAAAAAAAAAAAAAA [XGTACX_site8849]	10.8 ± 0.77
TATATATATATGTGTACACAATTTATCTGTATTTAT [CACACA_site5945]	11.8 ± 0.93
CATTTTATTTTAATATGTACTTAAAGAAAAAAAATT [XGTACX_site7670]	11.2 ± 0.82
ATAAATAAAATAAAAGCACACAAAATGTAAATAATT [CACACA_site8895]	10.04 ± 0.057
AGTTTCCATATGAGGTGTACATATATAATTTATTAT [XGTACX_site2369]	11.6 ± 0.71
ACACATACAACGTGGTGTACAAATAATTATAATCAA [XGTACX_site2287]	11.1 ± 0.4
AAACAAAAGGAAAACATATATATATTAAATGTATAT [CACACA_negctrl_site1663]	9.64 ± 0.33
TATATAAATATATATGTACACACATATACATGTTGA [CACACA_site9022]	11.3 ± 0.92
TTTTTTTTTTTTTTTTGTACATAATTATATATTTAC [XGTACX_site7540]	10.9 ± 1
TATTTATTTATGTACGCACACAGTTGATATTAATTC [CACACA_site2754]	11.6 ± 0.96
TTTCATAACAAAAAAGTGCAAAATAGCACGAACATT [GTGCAC_site9703]	10.3 ± 0.16
AATAATATATTTAGGGGTACATAATAATATATTTTA [XGTACX_site8366]	11.6 ± 1.1
ACGTATGTATATTACACACATACATATTATTCACTA [CACACA_site204]	10.1 ± 0.16
